Results filed as inconclusive are left out. Unmarked numbers belong to inactive results. Calls follow the shape of the full dose curve.
Target: Retinoic acid receptor RXR-alpha (Homo sapiens) (UniProt P19793)
Assay: qHTS assay to identify small molecule agonists of the RXR signaling pathway (AID 1159527); also: nearly all actives have a fitted effect of over 35% in size
Conditions: HEK293T RXRa-UAS-bla, beta-lactamase ratio, 16 h; series mostly up to 76.8 µM; activation: at the top concentration
Source text: U.S. Tox21 Program National Center for Advancing Translational Sciences [NCATS] NIH Chemical Genomics Center [NCGC] U.S. Environmental Protection Agency [EPA] National Institutes of Environmental Health Sciences [NIEHS] National Toxicology Program [NTP] U.S. Food and Drug Administration [FDA] Tox21 Assay Overview: The Retinoid X receptor (RXR), a nuclear hormone receptor expressed in liver, spleen, placenta, epidermis, central nervous system. These receptors are able to form homo and heterodimers with other nuclear receptors and due to this heterodimerizing ability, RXR functions as master regulators producing diverse physiological effects. Three subtypes of RXR exist; alpha, beta and gamma. Retinoid X receptor alpha (RXR-alpha) has potential roles in metabolic signaling pathways, skin alopecia, dermal cysts, cardiac development, insulin sensitization etc. Therefore screening environmental chemicals on RXR-alpha signaling can be used for the studies focused on such therapeutic applications. For quantification of RXR-alpha ligands signaling, GeneBLAzer RXR alpha-UAS-bla HEK 293T (Life Technologies, Carlsbad, CA) cells containing a beta-lactamase reporter-gene under control of Retinoid X receptor-alpha response element were used to screen Tox21 10K library.
Tox21 Assay Protocol Summary: RXR-alpha HEK 293T cells were dispensed at 2,000 cells/6 uL of assay medium containing 2% charcoal-stripped FBS using a Multidrop Combi (ThermoFisher Scientific, Waltham, MA) dispenser. The assay was performed in black wall/clear-bottom 1536-well plates (Greiner Bio-One North America Inc. Monroe, NC). 9-cis retinoic acid was used as a positive control in the agonist mode screen. After the assay plates were incubated at 37 C and 5% CO2 for 5 hr, 23 nL of compounds dissolved in DMSO, positive controls or DMSO only were transferred to the assay plate by a Pintool station (Kalypsys, San Diego, CA). The assay plates were incubated at 37 C and 5% CO2 for 16 hr. One uL of LiveBLAzer B/G FRET substrate (Life Technologies) was added using a Flying Reagent Dispenser (Aurora Discovery, San Diego, CA) and the plates were incubated at room temperature for 2 hr. Fluorescence intensity (405 nm excitation, 460/530 nm emission) was measured using an Envision plate reader (PerkinElmer, Shelton, CT).
% is scaled to controls: 0 for no effect and ±100 for the full control effect.

Chain of Retinoic acid receptor RXR-alpha (Homo sapiens) (P19793 whole entry, looked up): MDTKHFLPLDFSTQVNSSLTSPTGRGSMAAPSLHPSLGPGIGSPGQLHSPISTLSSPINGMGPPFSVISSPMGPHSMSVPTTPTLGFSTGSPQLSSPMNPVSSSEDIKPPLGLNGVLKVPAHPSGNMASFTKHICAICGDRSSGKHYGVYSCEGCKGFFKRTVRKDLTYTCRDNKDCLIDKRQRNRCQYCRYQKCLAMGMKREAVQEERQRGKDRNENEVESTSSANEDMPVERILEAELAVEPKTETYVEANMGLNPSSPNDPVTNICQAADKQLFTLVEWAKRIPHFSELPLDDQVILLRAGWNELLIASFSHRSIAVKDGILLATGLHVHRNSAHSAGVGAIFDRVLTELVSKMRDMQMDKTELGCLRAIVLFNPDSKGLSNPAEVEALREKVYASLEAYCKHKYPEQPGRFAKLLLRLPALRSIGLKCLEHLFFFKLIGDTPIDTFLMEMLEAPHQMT

SMILES | activation
CCC(=O)C(CCN(C)C)(c1ccccc1)c1ccccc1 | -15.8% [at 35.3 µM]
COP(=S)(OC)Oc1ccc(S(N)(=O)=O)cc1 | 5.47% [at 35.3 µM]
CC(CCc1ccccc1)NC(C)C(O)c1ccc(O)cc1 (stereo not given) | 0.183% [at 35.3 µM]
CC(=O)C(Cl)Cl | -6.45%
CCCCOC(=O)c1ccccc1N | -11.3%
COc1cc(OC)nc(Oc2cccc(Oc3nc(OC)cc(OC)n3)c2C(=O)O)n1 | 13.1%
C[C@@H]1CN(C2CCC(C#N)(c3ccc(F)cc3)CC2)CC[C@]1(C(=O)O)c1ccccc1 (stereo not given in full) | 1.23% [at 35.3 µM]
COC(=O)c1c(C(F)F)nc(C(F)(F)F)c(C2=NCCS2)c1CC(C)C | -4.97%
CCOC(=O)C1(c2ccccc2)CCN(CCc2ccc(N)cc2)CC1 | 2.11% [at 35.3 µM]
CC1COC2(c3ccccc3Cl)c3cc(Cl)ccc3NC(=O)CN12 (stereo not given) | -24% [at 35.3 µM]
Cc1coc2c1CCC(C)C2 (stereo not given) | -10.3%
COP(=S)(OC)Oc1c(Cl)cc(C)cc1Cl | -1.44%
CNNC | 4.9%
CCC(C)(C)c1cc(-n2nc3ccccc3n2)c(O)c(C(C)(C)CC)c1 | -14.1%
Cc1cccc(C#N)c1 | 8.09%
O=C(Oc1ccc(Br)cc1)N1CCN2CCC1CC2 | -6.11%
CC(C)CC(N(C)C)C1(c2ccc(Cl)cc2)CCC1 (stereo not given) | -1.17% [at 35.3 µM]
O=NN1CCCCC1 | 13.3%
N#CCCC#N | 12.4%
CC1(C(=O)Nc2ccc(O)c(Cl)c2Cl)CCCCC1 | 3.76%

SMILES | activation
ClCCOCOCCCl | 8.96%
CCOC(=O)C(c1c(O)c2ccccc2oc1=O)c1c(O)c2ccccc2oc1=O | 7.95% [at 35.3 µM]
CCN(Cc1ccc(Cl)nc1)/C(=C/[N+](=O)[O-])NC | -1.81% [at 35.3 µM]
CCOP(=S)(Oc1cnc(C(C)(C)C)nc1)OC(C)C (stereo not given) | -1.39%
CN/C(=N\[N+](=O)[O-])NCC1CCOC1 (stereo not given) | 2.58%
COc1cc(OC)nc(NC(=O)NS(=O)(=O)c2ncccc2C(=O)N(C)C)n1 | -4.55%
OCCBr | -15.7%
c1ccc(N2CCNCC2)cc1 | 7.01% [at 35.3 µM]
CCN(CC)CCOC(=O)C(C)(c1ccccc1)c1ccccc1 | 1.88% [at 35.3 µM]
Cc1ncsc1CCCl | -1.66% [at 35.3 µM]
Cc1ccccc1CO[C@@H]1C[C@@]2(C(C)C)CC[C@]1(C)O2 | -17.8%
CC(Cl)(Cl)[N+](=O)[O-] | 0.925%
COC(C)(C)C | 8.1%
CC(C(=O)c1ccccc1)N(C)C (stereo not given) | 11% [at 35.3 µM]
O=P(O)(Oc1ccccc1)Oc1ccccc1 | 6.02%
Cc1nc(N)nc(N)n1 | 8.66%
CC(C)[N+](=O)[O-] | 10.1%
CCCCCCI | 8.26%
Clc1cccc(N2CCNCC2)c1 | 4.3% [at 35.3 µM]
COC(=O)C(c1ccccc1)C1CCCCN1 (stereo not given) | 16%
